Most compounds without a hit are left out; they make up all but 3.2% or so of the library.
Rv3671c inh = Rv3671c (M. tuberculosis) protease inhibition | P9WHR9 | 0.048% of 320,000 active | inhibition, % at 5.96 µM; in the data active = inhibition above about 38%;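 note: extracellular domain of Rv3671c used as enzyme; 0% = enzyme with DMSO and 100% = no enzyme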
Target sequence (P9WHR9 whole entry, looked up, the tested form may be a part): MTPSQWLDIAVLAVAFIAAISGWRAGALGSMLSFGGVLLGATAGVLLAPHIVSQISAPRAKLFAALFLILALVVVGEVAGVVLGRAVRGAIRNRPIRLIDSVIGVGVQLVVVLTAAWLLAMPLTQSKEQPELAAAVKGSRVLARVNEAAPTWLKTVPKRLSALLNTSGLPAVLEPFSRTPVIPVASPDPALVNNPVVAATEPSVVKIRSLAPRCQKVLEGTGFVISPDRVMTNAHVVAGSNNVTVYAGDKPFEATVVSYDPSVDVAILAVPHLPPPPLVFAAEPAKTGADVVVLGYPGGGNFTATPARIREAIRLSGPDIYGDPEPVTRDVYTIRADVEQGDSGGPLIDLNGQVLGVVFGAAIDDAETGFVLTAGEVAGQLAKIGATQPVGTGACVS
UGM FP inh = Mtb UDP-galactopyranose mutase inhibition; inhibition, % at 10 µM; 0.06% of 320,000 active; P9WIQ1; purified UGM, fluorescence polarization probe displacement; in the data active = inhibition above about 10%, passing the limit was not always enough
PriA SSB inh = K. pneumoniae PriA-SSBct interaction inhibition; 0.6% of 430,000 active; inhibition, % at 33 µM; AlphaScreen SSBct-PriA binding, biotinylated peptide; in the data active = inhibition mostly above about 37%, no sharp cut-off; inactive = mostly below about 20%;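 note: plate controls were negative control peptide for no effect and reference peptide for full effect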
GDH-TPI counter = counter-screen for M. tuberculosis FBA inhibitors: GDH-TPI coupled enzymes; GDH-TPI coupled enzyme counterscreen, NADH absorbance; inhibition, % at 4.8 µM; 1.2% of 360,000 active; AID 588335; in the data active = inhibition above about 30%;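 note: 0% = DMSO wells and 100% = wells lacking the enzyme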
Mtb betalactam = beta-lactam sensitization of Mtb H37Rv; inhibition, % at 25 µM; M. tuberculosis H37Rv growth with meropenem, percent inhibition; 0.27% of 330,000 active; AID 434955; call rule not given here;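 note: growth measured after seven days incubation then overnight dye step; 0% = bacteria only wells and 100% = bacteria with antibiotic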
FBA Mtb inh = inhibits M. tuberculosis FBA enzyme; P9WQA3; 2.3% of 360,000 active; AID 588726; inhibition, % at 1 µM; purified M. tuberculosis FBA, fluorescence read-out; in the data active = inhibition above about 27%;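 note: 0% = vehicle and 100% = reference inhibitor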
* hit, by the source's call; i = inactive; / = no result shown; + = active, no number.

SMILES	Rv3671c inh	UGM FP inh	PriA SSB inh	GDH-TPI counter	Mtb betalactam	FBA Mtb inh
CCOC(=O)C1CCN(C(=O)Cn2cc(C(=O)C3CC3)c3ccccc32)CC1	-1	1	-1	5	5	-1
COC(=O)COc1ccc2c(=O)c(Oc3ccccc3)c(C)oc2c1	-3	-4	-9	10	99	0
Cc1ccc(/C=C/C(=O)OCC(=O)N(C)c2c(N)n(Cc3ccccc3)c(=O)[nH]c2=O)o1	/	/	/	38*	/	-7
C=CCCC(=O)NCC1CCN(C(=O)OC)CC1	/	/	-15	/	/	/
CCOCCCn1c(=NC(=O)c2ccc(OC)c(OC)c2)c(C#N)cc2c(=O)n3cccc(C)c3nc21	9	1	/	/	-3	/
CN(C)/C=C/C(=O)c1ccc(Cl)c([N+](=O)[O-])c1	-15	0	-7	31*	-5	-2
O=C(N/N=C/c1cc([N+](=O)[O-])cc([N+](=O)[O-])c1O)/C(=C\c1cccs1)NC(=O)c1ccccc1	-5	3	/	37*	5	-6
CCOc1cc(/C=N/NC(=O)C(=O)NC2CC2)cc(Br)c1O	6	2	/	33*	2	1
O=C(N/N=C/c1cccn1-c1ccc([N+](=O)[O-])cc1)c1cccnc1	2	-2	i	53*	1	-8
CCc1cccc(NC(=O)CSc2nc3c(-c4ccccc4)csc3c(=O)n2C)c1	/	/	-7	/	/	/
Nc1ccc2nc(-c3ccccc3)sc2c1	1	-5	-1	26	81	+
COCCNC(=O)/C(C#N)=C/c1c(N2CCN(C)CC2)nc2ccccn2c1=O	2	4	-11	6	4	192*
Cc1onc(-c2ccccc2Cl)c1C(=O)NCCN1Cc2ccccc2C1=O	3	0	47*	5	2	2
COc1ccc(NC(=O)CCn2cnc3c([nH]c4ccc(C)cc43)c2=O)cc1OC	/	/	-25	/	/	/
CC12CCC(O)CC1=CCC1C2CCC2(C)/C(=N\NC(=O)CCC(=O)O)CCC12 (stereo not given)	/	/	-7	/	/	/
O=C(O)CCc1cccc(Cl)c1	/	/	3	/	/	/
CC(=NNc1nc2ccccc2s1)c1ccncn1	/	/	-3	34*	/	-4
Cc1cc(C(=O)Nc2nnc(-c3cc(C)nn3C)o2)on1	/	/	49*	/	/	/
CSc1ccccc1NC(=S)NN=Cc1cccn1Cc1cccc(C)c1	/	/	0	/	/	/
CC(=O)c1ccc(C(=O)N(CCCn2ccnc2)c2nc3c(C)cc(C)cc3s2)cc1	/	/	49*	/	/	/
COc1ccc(-c2cc(C(F)(F)F)n3nc(N)nc3n2)cc1	-5	2	-8	20	-6	+
COc1ccc(-c2nc(C#N)c(NCC3CCCO3)o2)cc1 (stereo not given)	10	1	-4	16	-7	177*
O=C(Cn1nc(-c2cccs2)c2sc(N3CCCCC3)nc2c1=O)OCc1ccccc1	/	/	11	/	/	/
CCn1nnc2c(SCc3c(F)cccc3Cl)ncnc21	/	/	-7	/	/	/
NS(=O)(=O)c1ccc(NC(=S)NC(=O)/C=C/c2cccs2)cc1	-33	0	-6	13	4	-2
SMILES	Rv3671c inh	UGM FP inh	PriA SSB inh	GDH-TPI counter	Mtb betalactam	FBA Mtb inh
O=[N+]([O-])c1cccc(S(=O)(=O)c2ccc(N3CCCCC3)c([N+](=O)[O-])c2)c1	-5	-2	13	11	-3	-3
COc1ccccc1/C=C/C=N/n1c(-c2ccc(C)cc2)n[nH]c1=S	2	0	/	16	2	0
CCn1ccnc1CN(C)C(=O)c1cc(COc2ccc(OC)c3ccccc23)on1	-4	-1	39*	0	93	2
NC(=O)NN=Cc1ccccc1OCc1cccc2ccccc12	/	/	-8	/	/	/
COC(=O)C1=CN(Cc2ccc(C)cc2)C=C(C(=O)OC)C1c1ccc(F)c(F)c1	2	0	-13	-4	4	3
c1ccc2oc(-c3ccc4c(c3)CNCc3cnnn3-4)cc2c1	/	/	/	/	/	+
CN(C)c1ccc(/C=N/n2c(-c3ccccc3Br)n[nH]c2=S)cc1	7	1	/	54*	-1	0
CCc1ccc(/C=C/C(=O)C2C(=O)c3ccccc3C2=O)cc1	7	3	4	39*	98	-1
O=C(COc1ccccc1)NCc1nnc(SCC(=O)N2N=C(c3cccs3)CC2c2ccc(F)cc2)n1-c1cccc(Cl)c1 (stereo not given)	/	/	-2	/	/	/
Cc1ccc(-c2csc3ncnc(Sc4ccc(Cl)cc4)c23)cc1	/	/	-5	/	/	/
COc1ccc(N(C)C(=O)c2cc3c(s2)-c2c(C)cccc2OC3)c(OC)c1	-14	-3	-1	31*	6	6
CCc1cc(=O)oc2cc(OCC(=O)NCC3CCC(C(=O)O)CC3)ccc12 (stereo not given)	2	-1	-1	19	-8	28*
O=C(Nc1nc(-c2ccccn2)cs1)c1ccco1	-3	4	49*	1	93	-3
Nc1ccc(-c2cnc(-c3ccc(N)cc3)nc2)cc1	7	0	-10	67*	16	-6
O=C(O)c1ccc(N/N=C/C=C/c2ccc([N+](=O)[O-])o2)cc1	-14	-2	/	31*	100	-26
O=C(NC1CCCC1)C(c1ccccn1)N(C(=O)c1csnn1)c1ccccc1 (stereo not given)	7	0	-7	-4	10	0
Cc1ccc(OC2CCCN(C(=O)CCc3c(C)noc3C)C2)nn1 (stereo not given)	/	/	-13	/	/	/
COc1cc(N=Nc2ccccc2C(=O)O)ccc1O	-1	0	-7	20	5	-15
CCCC(=O)Nc1ccc2oc(-c3ccncc3)nc2c1	-10	2	3	19	0	17
O=C(O)c1cccc(Cn2c(Cl)c(/C=N/NC(=O)c3cccc(O)c3)sc2=O)c1	0	2	i	50*	-4	4
CCN(CC)c1ccc(-c2nc3cnccc3n2C)cc1	-4	/	5	31*	0	9
Cc1cnc(C(=O)OCC(=O)Nc2cc(-c3cc(C)c(C)cc3C)nn2-c2ccccc2)cn1	1	0	-6	6	-2	2
Cc1nc(NC(=O)/C=C/c2ccco2)sc1C	-9	3	-11	32*	-1	0
COc1cc([N+](=O)[O-])ccc1NC(=O)c1cc2cccnc2n(Cc2ccccc2)c1=O	/	/	-2	/	/	/
COc1ccc2cc(C(=O)N/N=C/c3cc(OC)c(OC)c(OC)c3)[nH]c2c1	0	4	/	49*	-3	4
Cc1cc(C)c2c(N)c(C(=O)Nc3ccccc3Cl)sc2n1	3	0	-10	6	49	33*
O=C(CN1C(=O)NC2(CCCC2)C1=O)OCc1ccc(Cl)cc1Cl	-6	3	-14	-2	-7	0

Source: PubChem
